For part of these data: Potency and affinity values are given separately. The source made the active and inactive calls.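 Rule for the calls, unless noted: active = primary screen active and over 50% activation in each of two duplicate runs; inactive = the rest.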

Test [1] concerns TRPC4 beta (transient receptor potential cation channel C4), mouse. As to the kind of experiment: activators of mouse TRPC4 channel, confirmation, cell-based, Fluo4 calcium, HEK293 TRPC4beta/mu-opioid, duplicates, 10 µM (AID 2426;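 active = fluorescence ratio normalized to control raised more than 50% in primary screen plus both repeat runs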;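 for activation: percent rise of integrated ratio over buffer wells lacking compound which define 0%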). Particulars: Fluo4 calcium fluorescence, at 10 µM; active compounds read high.
Test [2] concerns transient receptor potential cation channel C4 beta (TRPC4), mouse. As to the kind of experiment: activators of mouse TRPC4 channel, confirmation, cell-based, second round, Fluo4, HEK293 TRPC4beta/mu-opioid, 1 µM (AID 2461). Particulars: Fluo4 calcium fluorescence, at 1 µM; active compounds read high.
Test [3] concerns TRPC4 (transient receptor potential cation channel C4 beta), mouse. The test is described as follows: positive allosteric modulators of mouse TRPC4, confirmation, cell-based, second round, Fluo-4, HEK293 TRPC4beta/mu-opioid, 1 µM (AID 2554;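 active = primary screen hit whose fluorescence ratio, in both repeats, exceeds the weak agonist control mean by 3 SD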). Particulars: DAMGO EC20, Fluo-4 calcium flux, at 1 µM; active compounds read high. A general note: A change in cytosolic calcium serves as a functional read-out for many receptors and channels.

Test [4] has as its system TRPC4 beta (transient receptor potential cation channel C4), mouse. The test is described as follows: positive allosteric modulators of mouse TRPC4, confirmation, cell-based, Fluo-4, HEK293 TRPC4beta/mu-opioid (AID 2555;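 active = primary screen hit whose calcium fluorescence ratio, in both repeats, exceeds the weak agonist control mean by 3 SD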). Particulars: DAMGO EC20, Fluo-4 calcium flux, at 10 µM; active compounds read high.
Test [5] deals with Short transient receptor potential channel 4 (Mus musculus) (UniProt Q9QUQ5). As to the kind of experiment: inhibitors of mouse TRPC4 channel, confirmation, cell-based, Fluo4, HEK293 TRPC4beta/mu-opioid (AID 2636;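 active = calcium signal cut by more than 3 SD below the full-agonist control yet still positive, in both repeats and the earlier primary screen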). Particulars: DAMGO, Fluo4 calcium flux, at 10 µM; active compounds read high.
Test [6] shares this target. The test is described as follows: inhibitors of mouse TRPC4 channel, confirmation, cell-based, second round, Fluo4, HEK293 TRPC4beta/mu-opioid, 1 µM (AID 2637;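 active = calcium signal ratio cut to more than 3 SD under the fully stimulated control mean yet still positive, in both repeats and the primary screen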;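 for inhibition: percent of integrated ratio relative to wells lacking test compound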). Particulars: Fluo4 calcium flux, DAMGO, at 1 µM; active compounds read high.
For test [7] the target is unchanged. As to the kind of experiment: mouse TRPC4 channel activators, dose response, cell-based, HEK293 TRPC4/mu-opioid, Fluo-4 calcium (AID 434937;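 active = primary screen activator hit with a dose response curve and TRPC4 channel activation at any tested dose; inactive = no activation, no dose response, or not a primary hit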).
For test [8] the target is unchanged. As to the kind of experiment: TRPC4 positive allosteric modulators, dose response, cell-based, HEK293 TRPC4/mu-opioid, Fluo-4 calcium, EC20 DAMGO (AID 434941;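 active = earlier screen potentiator hit that boosts the TRPC4 ion channel at some dose, with a dose response; inactive = no potentiation, no dose response, or not a prior hit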;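 note: calcium entry triggered by an EC20 dose of DAMGO at the co-expressed mu-opioid receptor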).
For test [9] the target is unchanged. The test is described as follows: mouse TRPC4 channel inhibitors, dose response, cell-based, HEK293 TRPC4/mu-opioid, Fluo-4 calcium (AID 434942;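 active = primary screen inhibitor hit that blocks the TRPC4 channel at some tested dose, yielding a dose curve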).
Test [10] concerns the target Short transient receptor potential channel 6 (Mus musculus) (UniProt Q61143). The test is described as follows: inhibition of mouse TRPC6 channel, confirmation, selectivity assay for TRPC4 inhibitor project, cell-based, HEK293, membrane potential dye, duplicate (AID 434948;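 active = active in primary screen and both duplicates, each dropping signal beyond three positive-control SD with fluorescence still positive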). Particulars: HEK293 TRPC6, membrane potential dye fluorescence, at 10 µM, stimulated with maximal-effect acetylcholine; active compounds read high.

Test [11] shares this target. The test is described as follows: activation of mouse TRPC6 channel, confirmation, selectivity assay for TRPC4 activator project, cell-based, HEK293, membrane potential dye, duplicate (AID 434950;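 active = membrane potential signal rise above negative control mean plus 3 SD in both duplicates, also active in the earlier TRPC4 screen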;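 for activation: 0% = buffer only wells and 100% = acetylcholine maximal-effect wells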). Particulars: HEK293 TRPC6, membrane potential fluorescence, at 10 µM; active compounds read high.
Test [12] shares this target. As to the kind of experiment: TRPC6 potentiation by TRPC4 potentiator hits, confirmation, selectivity assay for TRPC4 potentiator project, HEK293 cells, membrane potential dye, duplicate (AID 434952;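 active = compound raising the membrane signal above positive-control mean plus 3 SD in both repeats, and a primary screen hit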). Particulars: HEK293 TRPC6, membrane potential dye fluorescence, at 10 µM, maximal acetylcholine added after compound; active compounds read high.
The target in test [13] is Short transient receptor potential channel 4 (Mus musculus) (UniProt Q9QUQ5). As to the kind of experiment: calcium flux activators in TRPC4/5HT1a cells, counter-screen for TRPC4 activator project, cell-based, second counter screen, HEK293 TRPC4/5HT1a, Fluo-4 (AID 434977;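 active = calcium signal rise above buffer-control mean plus 5 SD in both duplicates, and also a hit in the primary screen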;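 for activation: plate controls were assay buffer for no effect and maximal serotonin response for full effect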). Particulars: Fluo-4 calcium flux, at 10 µM; active compounds read high.
Test [14] in a line: calcium flux inhibitors in TRPC4/5HT1a cells, confirmation, counter-screen for TRPC4 inhibitor project, cell-based, second counter screen, HEK293 TRPC4/5HT1a, Fluo-4 (AID 434978;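 active = primary screen active whose calcium signal fell more than 3 SD beyond the full-serotonin control mean in both duplicate plates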;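 for outcome: serotonin given first at submaximal then at maximal dose after compound preincubation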). Particulars: Fluo-4 calcium flux, at 10 µM, serotonin added to trigger calcium flux; active compounds read high.
Test [15] has as its system TRPC4 (mouse), co-expressed with 5HT1a in HEK293. The test is described as follows: calcium flux potentiators in TRPC4/5HT1a cells, confirmation, counter-screen for TRPC4 potentiator project, cell-based, second counter screen, HEK293 TRPC4/5HT1a, Fluo-4 (AID 434979;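 active = signal rise over 3 SD above mean of control wells given weak agonist, in both repeats and first screen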). Particulars: Fluo-4 calcium flux, at 10 µM, serotonin added at its EC20 dose; active compounds read high.
The nature of test [16]: calcium flux activation in mu-opioid HEK293 cells, confirmation, counter-screen for TRPC4 activator project, cell-based, HEK293 mu-opioid receptor line (AID 449723;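 active = hit in primary screen, with calcium signal over 5 SD above buffer well mean in both duplicates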;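 note: counter screen cells carry the mu-opioid receptor alone and lack TRPC4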). Particulars: Fluo-4 calcium fluorescence, at 10 µM; active compounds read high.
The nature of test [17]: calcium flux enhancement in mu-opioid HEK293 cells, confirmation, counter-screen for TRPC4 allosteric potentiator project, cell-based, HEK293 mu-opioid receptor line (AID 449724;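 active = calcium signal rise more than 3 SD above the low-dose agonist control mean, in both duplicate plates and the primary screen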;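 note: HEK293 cells carrying mu-opioid receptor only with no TRPC4 channel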). Particulars: Fluo-4 calcium flux, at 10 µM, compound added before EC20 DAMGO stimulus; active compounds read high.

Chain of Short transient receptor potential channel 6 (Mus musculus) (Q61143 whole entry, looked up): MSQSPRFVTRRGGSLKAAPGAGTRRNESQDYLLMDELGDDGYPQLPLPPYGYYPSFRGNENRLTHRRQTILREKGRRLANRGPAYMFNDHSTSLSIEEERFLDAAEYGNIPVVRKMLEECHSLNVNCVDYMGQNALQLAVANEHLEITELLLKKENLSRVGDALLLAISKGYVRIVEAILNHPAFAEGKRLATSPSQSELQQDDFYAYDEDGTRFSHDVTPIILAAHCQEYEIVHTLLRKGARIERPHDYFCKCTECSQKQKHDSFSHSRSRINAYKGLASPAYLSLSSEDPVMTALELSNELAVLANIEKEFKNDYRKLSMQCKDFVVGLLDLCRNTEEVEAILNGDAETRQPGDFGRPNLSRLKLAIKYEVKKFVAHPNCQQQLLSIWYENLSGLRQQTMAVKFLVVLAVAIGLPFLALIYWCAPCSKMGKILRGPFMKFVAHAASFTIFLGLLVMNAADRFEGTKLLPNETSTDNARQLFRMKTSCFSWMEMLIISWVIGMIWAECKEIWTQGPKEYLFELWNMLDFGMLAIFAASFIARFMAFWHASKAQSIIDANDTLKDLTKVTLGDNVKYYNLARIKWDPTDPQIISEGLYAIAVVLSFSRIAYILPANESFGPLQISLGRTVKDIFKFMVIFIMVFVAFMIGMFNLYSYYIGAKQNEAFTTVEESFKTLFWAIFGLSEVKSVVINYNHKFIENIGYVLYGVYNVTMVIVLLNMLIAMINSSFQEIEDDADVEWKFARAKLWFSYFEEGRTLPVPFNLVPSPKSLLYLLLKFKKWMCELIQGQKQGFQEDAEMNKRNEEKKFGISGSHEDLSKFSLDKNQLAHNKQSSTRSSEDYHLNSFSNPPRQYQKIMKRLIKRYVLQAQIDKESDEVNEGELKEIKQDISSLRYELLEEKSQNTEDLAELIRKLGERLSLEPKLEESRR
Chain of Short transient receptor potential channel 4 (Mus musculus) (Q9QUQ5 whole entry, looked up): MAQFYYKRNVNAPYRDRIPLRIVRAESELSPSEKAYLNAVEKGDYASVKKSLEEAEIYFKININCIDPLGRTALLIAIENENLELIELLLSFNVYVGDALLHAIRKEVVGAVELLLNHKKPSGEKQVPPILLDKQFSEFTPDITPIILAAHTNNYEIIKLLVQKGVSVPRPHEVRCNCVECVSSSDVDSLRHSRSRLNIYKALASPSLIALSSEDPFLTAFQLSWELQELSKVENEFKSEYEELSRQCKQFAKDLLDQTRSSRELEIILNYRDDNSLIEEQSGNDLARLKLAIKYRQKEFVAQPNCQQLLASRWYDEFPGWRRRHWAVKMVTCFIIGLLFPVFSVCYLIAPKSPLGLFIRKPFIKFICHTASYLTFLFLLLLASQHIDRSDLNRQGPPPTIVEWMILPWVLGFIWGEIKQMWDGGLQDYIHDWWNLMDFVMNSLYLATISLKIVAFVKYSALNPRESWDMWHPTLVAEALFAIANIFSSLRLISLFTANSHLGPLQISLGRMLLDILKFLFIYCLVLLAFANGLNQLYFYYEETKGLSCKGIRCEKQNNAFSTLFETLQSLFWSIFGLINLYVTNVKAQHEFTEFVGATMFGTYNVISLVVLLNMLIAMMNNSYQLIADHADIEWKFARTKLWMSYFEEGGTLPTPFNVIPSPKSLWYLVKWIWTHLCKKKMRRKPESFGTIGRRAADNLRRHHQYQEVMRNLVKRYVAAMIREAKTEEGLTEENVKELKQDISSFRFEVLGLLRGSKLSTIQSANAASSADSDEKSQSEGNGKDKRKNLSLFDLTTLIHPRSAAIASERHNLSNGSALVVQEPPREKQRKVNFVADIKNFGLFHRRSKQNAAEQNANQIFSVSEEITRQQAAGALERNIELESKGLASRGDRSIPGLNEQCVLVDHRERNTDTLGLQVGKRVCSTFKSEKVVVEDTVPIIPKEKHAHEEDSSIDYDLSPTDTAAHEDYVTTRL

`CN1CCN(c2ccc(Cl)cc2NC(=O)CC2OC(=O)c3ccccc32)CC1` (stereo not given): the result in test [1], in test [2], in test [5], in test [6], in [7] and in test [8] was inactive. Moreover, the result in test [9], in test [10], in test [11], in [12], in test [13] and in [14] was inactive. Besides, the result in [16] and in test [17] was inactive. Also, the results for the potentiation in test [3], in [4] and in test [15] were 33% (active), 33% (active) and 24.4% (active), respectively.

In the case of `CCCc1ccc(OCc2ccc(C(=O)N3CCCC3)o2)cc1`, the outcome in test [1], in [2], in test [3], in test [5], in test [6] and in test [7] was inactive. Also, the result in [8], in test [9], in test [10], in [11], in test [12] and in test [13] was inactive. Besides, the outcome in test [14], in test [16] and in test [17] was inactive. The values for the potentiation in [4] and in test [15] were 23% (active) and 31.2% (active), respectively.

For `O=C(N/N=C/c1ccccc1F)NC1CCCCC1`, the activation in test [1] was 85% (active); in test [11], 36.5% (active); in test [13], 17.8% (active). Moreover, the outcome in test [2], in test [5], in test [6], in [7], in test [8] and in test [9] was inactive. In addition, the molecule was classed as inactive in [10], in test [12], in [14], in test [16] and in [17]. Further, the potentiation is 12% (active) in test [3], 77% (active) in test [4] and 107% (active) in [15].

As for `CC(C)CCc1noc(CN2CCN(c3ccc(Cl)cn3)CC2)n1`, the outcome in test [1], in test [2], in test [3], in [4], in [5] and in test [6] was inactive. Also, the outcome in test [7], in test [8], in test [9], in test [10], in [11] and in test [12] was inactive. In addition, the outcome in [13], in [14], in [15], in test [16] and in test [17] was inactive.

`O=C(NC1CCCC1)c1cc2ccccc2o1`: the result in test [1], in [2], in [3], in test [5], in [6] and in test [7] was inactive. Further, the result in test [8], in test [9], in test [10], in test [11], in [12] and in [13] was inactive. In addition, the result in [14], in [16] and in test [17] was inactive. Further, the potentiation in [4] was 14% (active); in test [15], 19.7% (active).

`CCOP(=O)(c1ccccc1)c1nc(-c2ccccc2Cl)oc1N1CCCCC1` (stereo not given): the result in test [1], in test [2], in test [3], in [5], in test [6] and in test [7] was inactive. Moreover, the result in test [8], in test [9], in [10], in [11], in test [12] and in test [13] was inactive. The outcome in test [14], in [16] and in [17] was inactive. For the same molecule, the potentiation in test [4] was 23% (active); in test [15] it was 30.9% (active).

Turning to `CC(C)(C)c1ccccc1OCCCCCn1ccnc1`, the outcome in test [1], in [2], in [3], in [4], in [5] and in [6] was inactive. The outcome in [7], in test [8], in test [9], in test [10], in [11] and in [12] was inactive. Besides, the outcome in [13], in test [14], in test [15], in test [16] and in test [17] was inactive.

Turning to `CN1CCN(CC#CCn2c3ccccc3c3ccccc32)CC1`, the outcome in [1], in test [2], in [5], in test [6], in test [7] and in test [8] was inactive. Moreover, the outcome in test [9], in [10], in test [11], in [12], in test [13] and in test [14] was inactive. Moreover, the result in [16] and in test [17] was inactive. Moreover, the potentiation in test [3] is 10% (active); in test [4] it was 12% (active); in test [15], 38.7% (active).

For the molecule `COc1ccc(CCN2C(=S)N(C)C(=O)C2CC(=O)Nc2ccc(F)cc2)cc1` (stereo not given), the outcome in test [1], in test [2], in [3], in test [4], in test [5] and in test [6] was inactive. Moreover, the result in [7], in test [8], in [9], in [10], in [11] and in test [12] was inactive. The result in [13], in test [14], in test [15], in [16] and in test [17] was inactive.

On to `Cc1c(N2C(=O)/C(=C\C3CC=CCC3)SC2=S)c(=O)n(-c2ccccc2)n1C` (stereo not given), for which the result in test [1], in test [2], in test [3], in [4], in [5] and in [6] was inactive. The result in test [7], in test [8], in test [9], in test [10], in test [11] and in test [12] was inactive. Further, the result in test [13], in [14], in test [15], in test [16] and in test [17] was inactive.

As for `CCN(CC)CCCN(C(=O)c1cccs1)c1nc(-c2ccc(OC)cc2)cs1`, the outcome in test [1], in test [2], in test [3], in test [4], in test [5] and in test [6] was inactive. For the same molecule, the outcome in [7], in test [8], in test [9], in test [10], in test [11] and in test [12] was inactive. The outcome in test [13], in test [14], in test [15], in test [16] and in test [17] was inactive.

For the molecule `Oc1c(Br)cc(Br)c(/C=N/n2c(-c3ccccc3)n[nH]c2=S)c1Br`, the outcome in test [1], in test [2], in [3], in test [5], in test [6] and in test [7] was inactive. The outcome in [8], in test [9], in test [10], in test [11], in test [12] and in test [13] was inactive. In addition, the outcome in [14], in test [15], in test [16] and in test [17] was inactive. For the same molecule, in [4], the potentiation is 18% (active).

By inhibition is commonly meant the percentage by which the read-out fell short of the control. Consider `Cn1c(=O)n(CCCO)c(=O)c2c1nc1n2CCCN1Cc1ccccc1`, for which the result in test [1], in test [2], in test [3], in [4], in test [7] and in [8] was inactive. Further, the result in test [9], in test [10], in test [11], in test [12], in test [13] and in test [15] was inactive. The outcome in [16] and in [17] was inactive. Further, the inhibition was 86% (active) in test [5], 46% (active) in test [6] and 28.4% (active) in [14].

For `O=C(Nc1cnn(C23CC4CC(CC(C4)C2)C3)c1)c1cnn2cccnc12`, the result in test [1], in [2], in test [5], in [6], in test [7] and in test [8] was inactive. Also, the outcome in [9], in test [10], in test [11], in test [12], in [13] and in test [14] was inactive. The result in test [16] and in test [17] was inactive. Moreover, the figures for the potentiation in test [3], in [4] and in test [15] were 27% (active), 61% (active) and 71.9% (active), respectively.

Turning to `Cc1ccc(S(=O)(=O)c2c(C(=O)c3ccccc3)cnc3cc4c(cc23)OCCO4)cc1`, the outcome in test [1], in test [2], in [3], in test [4], in test [5] and in [6] was inactive. Further, the result in [7], in test [8], in test [9], in test [10], in test [11] and in [12] was inactive. For the same molecule, the outcome in test [13], in test [14], in test [16] and in test [17] was inactive. In test [15], the potentiation is 14.5% (active).

Source of the values: PubChem BioAssay.
